PubChem BioAssay (NCATS)
Inconclusive results are not listed. Entries that show only a call come without a potency. A number with no mark means an inactive call. Active and inactive are the calls of the source. Calls follow the shape of the dose curve; as a rule, active = well fitted cell-killing curve with a large enough effect; inconclusive = small, poorly fitted or top-dose-only effect, or effect the other way; inactive = flat fitted curve, though single readings scatter. *1 amine or outer side, *2 acyl side, *3 side chain or, on linkers, in order; H or OH if unused. Where a SMILES comes first, the peptide text is derived from it. [ ]: non-standard residue; d: D form. X4 = CC(C)=CCc1cc(C(O)C(N[*:1])C(=O)[*:2])ccc1O

Test system: Es-2
Experiment: Primary qHTS to identify gynecologic anti-cancer compounds using libraries of approved drugs and bioactive compounds (AID 1345084); also: nearly all actives have a fitted effect of over 55% in size
Conditions: Gynecologic cancer cell panel viability, ATPlite luminescence, 48 h; series mostly up to 57.5 µM
Summary of the method: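 Cytotoxicity screen measuring ATP content by luciferase luminescence. Each compound is applied at five concentrations for 48 h at 37 C with 5% CO2.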
Potency is read from the fitted curve at half-maximal effect.

Compound | Potency | activity change, negative = cytotoxicity
Cn1nnc(-c2ccc(-c3ccc(N4C[C@H](CO)OC4=O)cc3F)cn2)n1 | inactive | –
CC(=O)OC1CC2C3(C)CCC(OC(=O)CC(=O)O)C(C)(C)C3CCC2(C)C2(C)CCC(C3(C)CCC(=O)O3)C12 (configuration not stated) | inactive | –
COc1cc(O)cc(/C=C/c2ccc(O[C@@H]3O[C@H](CO)[C@@H](O)[C@H](O)[C@H]3O)cc2)c1 | inactive | –
O=S(=O)(c1ccccc1)c1cnc2c(N3CCNCC3)cccc2c1 | inactive | –
CC(C)c1cc(C(=O)N2CC[C@H](NC(=O)C3CC3)C2)n[nH]1 | inactive | –
CC(=O)OC1C(O)CC2(C)C(CCC(C)C23Cc2c(O)cc(CO)c(C=O)c2O3)C1(C)C (configuration not stated) | inactive | –
COC(=O)CC(C)(O)CC(=O)OCc1ccc(O[C@@H]2O[C@H](CO)[C@@H](O)[C@H](O)[C@H]2O)cc1 (some centres not stated) | inactive | –
CC(Cc1cc2c(c(C(N)=O)c1)N(CCCO)CC2)NCCOc1ccccc1OCC(F)(F)F (configuration not stated) | inactive | –
O=C1CCC=CC1(O)C(=O)OCc1ccccc1O[C@@H]1O[C@H](CO)[C@@H](O)[C@H](O)[C@H]1O (some centres not stated) | inactive | –
C=C1C(O)CC2C(C(=O)O)=COC(O[C@@H]3O[C@H](COC(=O)/C=C/c4ccc(O)cc4)[C@@H](O)[C@H](O)[C@H]3O)C12 (some centres not stated) | inactive | –
O=C(OC1C=C(CO)C2C(OC3OC(CO)C(O)C(O)C3O)OC=CC12)c1ccc(O)cc1 (configuration not stated) | inactive | –
COC(=O)CC(O)CC(O)/C=C/c1c(C)ccc2c1C(O)CC(C)C2 (configuration not stated) | inactive | –
COc1cc(O)c2c(c1)C1=C[C@H](O)[C@@H](O)C[C@]1(C)OC2=O | inactive | –
CC(C)c1ccc(CO)cc1O[C@@H]1O[C@H](CO)[C@@H](O)[C@H](O)[C@H]1O | inactive | –
CC(=O)O[C@@H]1[C@H](O)[C@@H](O[C@@H]2O[C@@H](C)[C@H](O[C@@H]3OC[C@@H](O)[C@H](O[C@@H]4OC[C@@H](O)[C@H](O)[C@H]4O)[C@H]3O)[C@@H](O[C@@H]3O[C@H](CO)[C@@H](O)[C@H](O)[C@H]3O)[C@H]2O)[C@H](OC(=O)[C@]23CCC(C)(C)C[C@H]2C2=CCC4[C@@]5(C)CC[C@H](O[C@@H]6O[C@H](C(=O)O)[C@@H](O)[C@H](O[C@@H]7OC[C@@H](O)[C@H](O)[C@H]7O)[C@H]6O[C@@H]6O[C@H](CO)[C@H](O)[C@H](O)[C@H]6O)[C@@](C)(C=O)C5CC[C@@]4(C)[C@]2(C)CC3)O[C@@H]1C (some centres not stated) | – | -2.98% [at 6.55 µM]
C/C=C(\C)C(=O)O[C@@H]1CC2[C@@H](CC=C3C[C@@H](O[C@H]4C[C@H](OC)[C@H](O[C@H]5C[C@H](OC)[C@H](O[C@@H]6O[C@H](C)[C@@H](O[C@H]7C[C@H](OC)[C@H](O[C@@H]8O[C@H](CO)[C@@H](O)[C@H](O)[C@H]8O)[C@@H](C)O7)[C@H](OC)[C@H]6O)[C@@H](C)O5)[C@@H](C)O4)CC[C@@]32C)[C@@]2(O)CC[C@H](C(C)=O)[C@@]12C (some centres not stated) | – | -1.14% [at 6.55 µM]
C=C(CCC1=C(C)[C@H]2[C@H](CC3[C@@H]4CC=C5C[C@@H](O)C[C@@H](O)[C@]5(C)C4[C@H](O)C[C@@]32C)O1)CO[C@@H]1O[C@H](CO)[C@@H](O)[C@H](O)[C@H]1O (some centres not stated) | 3160 nM (active) | –
C[C@@H]1CC[C@@]2(OC1)O[C@H]1C[C@H]3[C@@H]4CC=C5C[C@@H](O)CC[C@]5(C)[C@H]4CC[C@]3(C)[C@H]1[C@@H]2C | inactive | –
COC1=CC(=O)CC(C)C12Oc1cc(OC)cc(O)c1C2=O (configuration not stated) | inactive | –

Compound | Potency | activity change, negative = cytotoxicity
CC(C)(C)NS(=O)(=O)c1cncc(-c2cc(F)c3nc(N)nn3c2)c1 | inactive | –
CC(C)=CCc1cc(C(O)C2NC(=O)CNC(=O)C(Cc3c[nH]c4ccccc34)NC(=O)C3CCCN3C(=O)CNC(=O)C(C(C)C)NC(=O)CNC2=O)ccc1O (configuration not stated) (cyclo(G[X4]GVGPW); configuration not given here) | – | 0.641% [at 11.6 µM]
Cc1cc(N2CCN([C@@H]3CN[C@H](C(=O)N4CCSC4)C3)CC2)n(-c2ccccc2)n1 | inactive | –
CC(=O)N1CCN(Cc2ccc([C@H](C)Nc3nccc(N4C(=O)OC[C@@H]4C(C)C)n3)cc2)CC1 | inactive | –
C/C(=C\CCC(C)CCO)C(=O)OC1(C)CCC2C(C(=O)O)=COC(OC3OC(CO)C(O)C(O)C3O)C21 (configuration not stated) | inactive | –
Cc1cc(C(N)=O)ccc1-n1c(CCC(=O)O)ccc1-c1ccc(-n2ccnc2)cc1 | inactive | –
NC(=O)c1csc(C2OC(CO)C(O)C2O)n1 (configuration not stated) | inactive | –
COc1c2c(c(CO)c3c1C(=O)OC3)OC1(C)CCC3(O)C(C)(C)OC(=O)CCC3(C)C1C2 (configuration not stated) | inactive | –
CC1=C(C)C(=O)OC(C(C)C2CCC3C4CC=C5CC(OC6OC(COC7OC(CO)C(O)C(O)C7O)C(O)C(O)C6O)CC(O)C5(C)C4CCC23C)C1 (configuration not stated) | inactive | –
O=C(NCc1cccc(O)c1)c1cc2cc(F)ccc2[nH]1 | inactive | –
CCOc1cc(CC(=O)NC(CC(C)C)c2ccccc2N2CCCCC2)ccc1C(=O)O (configuration not stated) | inactive | –
CC1(C)CC2C(C1)C(C)(O)C13CC1(COC3=O)C2O (configuration not stated) | inactive | –
NC1(C(=O)NC(CCO)c2ccc(Cl)cc2)CCN(c2ncnc3[nH]ccc23)CC1 (configuration not stated) | inactive | –
COC(=O)c1ccnc(-c2cc(C(=O)NCCc3ccccc3)ccn2)c1 | inactive | –
COc1cc(OC)c(/C=C/S(=O)(=O)Cc2ccc(OC)c(NCC(=O)O)c2)c(OC)c1 | 316 nM (active) | –
COC(=O)c1cc(OC)cc(OC)c1C(=O)c1c(OC)cc2c(c1O)C1CCCC(C)(O2)O1 (configuration not stated) | inactive | –
O=C(O)CC1CCC(c2ccc(-c3ccc4nc(C(=O)NCc5ccc(OC(F)(F)F)cc5)cn4c3)cc2)CC1 (configuration not stated) | inactive | –
COc1cc2occc2c(O[C@@H]2O[C@H](CO)[C@@H](O)[C@H](O)[C@H]2O)c1CCC(=O)O | inactive | –
